Experimental data published in PubChem BioAssay AID1053124 (Broad Institute, 2014).
Measured potencies and affinities stand elsewhere. Calls of active or inactive are those of the source.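 The calls were made as follows: active = cell killing whose fitted half-effect concentration is at most twice the top valid dose tested; inconclusive = flat curve with 30 to 70% killing, or a poor fit; inactive = effect in the rising direction, plus the rest.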

Test: viability loss in A549 lung cells – cell-based, ATP luminescence, cherry-pick, set 2, cytotoxicity control, dose response (AID 1053124)
Details: ATP luminescence (CellTiter-Glo), 72 h; series mostly up to 26 µM

**Q.** Which outcome does the source give for C=CCn1c(=N)c(C#N)cc2c(=O)n3ccccc3nc21 here?
**A.** The outcome was “inactive”.

**Q.** Which outcome does the source give for Cn1cc(C(c2ccccc2OCC(=O)O)c2cn(C)c3ccccc23)c2ccccc21 here?
**A.** The outcome was “inactive”.

**Q.** Which outcome does the source give for O=C(COC(=O)c1cc(S(=O)(=O)N2CCCCC2)ccc1N1CCOCC1)c1ccccc1Cl here?
**A.** The outcome was “inactive”.

**Q.** For CCOc1ccccc1N=c1oc2cc(O)ccc2cc1C(=O)NCC1CCCO1 (centres undefined), which outcome is on record?
**A.** Its outcome is “inactive”.

**Q.** For CCN(CC)CCCNc1nc(C)cc(COC)c1C#N, which outcome is on record?
**A.** The outcome was “inactive”.

**Q.** For CCOC(=O)C1=CN(CC2CCCO2)C=C(C(=O)OCC)C1c1ccccc1C(F)(F)F (centres undefined), which outcome is on record?
**A.** The outcome was “inactive”.

**Q.** Which outcome does the source give for CCc1nc(SCC(=O)c2ccccc2)c2ccccc2n1 here?
**A.** Its outcome is “inactive”.

**Q.** Which outcome does the source give for COc1ccc(S(=O)(=O)Cc2ccc(C(=O)N3CCN(Cc4ccccc4)CC3)o2)cc1 here?
**A.** Its outcome is “inactive”.

**Q.** For Cc1cc2cc(CNC(=O)c3ccco3)ccc2n1C, which outcome is on record?
**A.** Its outcome is “inactive”.

**Q.** With CCCOc1ccccc1/C=C1\SC(N)=NC1=O as the compound, how does the outcome read?
**A.** Its outcome is “inactive”.

**Q.** Which outcome does the source give for COc1ccccc1C1C2=C(CC(C)(C)CC2=O)N(CC(=O)O)C2=C1C(=O)CC(C)(C)C2 here?
**A.** The outcome was “inactive”.

**Q.** For O=C(NCc1ccc(F)cc1)C1CCCN1C(=O)Nc1cccc(F)c1 (centres undefined), which outcome is on record?
**A.** Its outcome is “inactive”.

**Q.** Which outcome does the source give for COC(=O)C1=CN(CC2CCCO2)C=C(C(=O)OC)C1c1cccc(O)c1 (centres undefined) here?
**A.** The outcome was “inactive”.

**Q.** Which outcome does the source give for CCc1cccc(OC2OC(CO)C(O)C(O)C2NC(C)=O)c1 (centres undefined) here?
**A.** The outcome was “inactive”.

**Q.** Which outcome does the source give for Clc1ccccc1C1=CC(c2ccco2)n2ncnc2N1 (centres undefined) here?
**A.** The outcome was “inactive”.

**Q.** Which outcome does the source give for Cc1cccn2c(=O)c3cc(C#N)c(=NC(=O)c4cccs4)n(CC(C)C)c3nc12 here?
**A.** The outcome was “inactive”.

**Q.** With O=C(O)C1=CC[C@@H](c2ccc(Cl)cc2)N(S(=O)(=O)c2ccc(Cl)cc2)[C@H]1c1ccc(F)cc1 as the compound, how does the outcome read?
**A.** The outcome was “inactive”.

**Q.** Which outcome does the source give for CCCn1c(=N)c(S(=O)(=O)c2ccccc2)cc2c(=O)n3ccccc3nc21 here?
**A.** Its outcome is “inactive”.

**Q.** Which outcome does the source give for COc1ccc(C2C3=C(CC(C)(C)CC3=O)N(C)C3=C2C(=O)CC(C)(C)C3)cc1 here?
**A.** Its outcome is “inactive”.

**Q.** For CCOC(=O)c1c(C)n(C)c2ccc(OCC(O)CN3CCC(C)CC3)cc12 (centres undefined), which outcome is on record?
**A.** The outcome was “inactive”.

**Q.** With Cc1ccc(S(=O)(=O)Nc2ccc(Nc3ccccc3)cc2)cc1 as the compound, how does the outcome read?
**A.** Its outcome is “inactive”.

**Q.** For C/C(=N\NC(=O)CC#N)c1cc2ccc(O)cc2oc1=O, which outcome is on record?
**A.** The outcome was “inactive”.

**Q.** Which outcome does the source give for CC/C(C)=N\Nc1nc(-c2cc3cc(OC)ccc3oc2=O)cs1 here?
**A.** Its outcome is “inactive”.

**Q.** Which outcome does the source give for C=CCc1c(O)c(CC)cc2c(C)cc(=O)oc12 here?
**A.** The outcome was “inactive”.

**Q.** With O=C(CCCN1C(=O)CSc2ncccc21)N1CCN(Cc2ccccc2)CC1 as the compound, how does the outcome read?
**A.** The outcome was “inactive”.

**Q.** With CCOCCCNc1nc2nc3ccc(C)cn3c(=O)c2cc1C(=O)NCC1CCCO1 (centres undefined) as the compound, how does the outcome read?
**A.** The outcome was “inactive”.

**Q.** For N#Cc1c2ccc(OCC(N)=O)cc2n2ccccc12, which outcome is on record?
**A.** Its outcome is “inactive”.

**Q.** Which outcome does the source give for CCOC1=NN(c2ncc(C(F)(F)F)cc2Cl)C(=O)C1 here?
**A.** Its outcome is “inactive”.

**Q.** For CCCOc1ccc(NC(=O)c2c(-c3ccccc3)noc2C)cc1, which outcome is on record?
**A.** The outcome was “inactive”.

**Q.** For Cc1cccn2c(=O)c3cc(C(=O)NC(C)c4ccccc4)c(=N)n(CCCn4ccnc4)c3nc12 (centres undefined), which outcome is on record?
**A.** Its outcome is “inactive”.

**Q.** For COCCCn1c(=N)c(C(=O)NC2CCCCC2)cc2c(=O)n3ccccc3nc21, which outcome is on record?
**A.** Its outcome is “inactive”.

**Q.** For Cc1noc(C)c1S(=O)(=O)N(CC(=O)N1CCCCCC1)c1ccc(C(C)C)cc1, which outcome is on record?
**A.** The outcome was “inactive”.

**Q.** For Cc1cc(-n2c(=O)c(C#N)cc3c(=O)n4ccccc4nc32)no1, which outcome is on record?
**A.** Its outcome is “inactive”.

**Q.** For Cc1ccc2nc3c(cc(S(=O)(=O)c4ccccc4)c(=N)n3Cc3ccco3)c(=O)n2c1, which outcome is on record?
**A.** The outcome was “inactive”.

**Q.** With COc1ccc(C(=O)c2sc3nc(-c4ccc(OC)cc4)ccc3c2N)cc1 as the compound, how does the outcome read?
**A.** The outcome was “inactive”.

**Q.** For O=c1[nH]c(Nc2ccccc2Cl)cc2ccccc12, which outcome is on record?
**A.** Its outcome is “inactive”.

**Q.** Which outcome does the source give for Cc1cc(CNC(=O)c2ccc3c(c2)OCO3)c2ccccc2n1 here?
**A.** The outcome was “inactive”.

**Q.** With COc1ccc(C(=O)Oc2cc(N)n(S(=O)(=O)c3ccccc3)n2)cc1 as the compound, how does the outcome read?
**A.** Its outcome is “inactive”.

**Q.** For O=C(O)c1[nH]c2ccccc2c1C(c1cc(Br)ccc1O)c1c(C(=O)O)[nH]c2ccccc12, which outcome is on record?
**A.** Its outcome is “inactive”.
